Measured values taken from PubChem BioAssay (NCI).
The panel holds about 83,000 compounds, 20% with a hit somewhere; the sample as a whole holds those more often.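 In brief: 96-well plates, 48 h treatment, single concentration, percent growth endpoint.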 Values without a mark were called inactive. Activity calls are given as the source filed them. Rule for the calls: active = growth percent below 10; inactive = the rest.

Tests used:
Test in all cases: NCI-60 one-dose screen, 48 h (100 = growth as untreated, 0 = no growth, -100 = all killed)
DU-145 prostate = settings: 10 µM unless noted
K-562 leukemia = settings: 10 µM unless noted
MALME-3M melanoma = settings: 10 µM unless noted
MDA-MB-231 breast = settings: 10 µM unless noted
RXF 393 renal = settings: 10 µM unless noted
SF-268 CNS = settings: 10 µM unless noted
SF-295 CNS = settings: 10 µM unless noted
SF-539 CNS = settings: 10 µM unless noted
UACC-257 melanoma = settings: 10 µM unless noted
M14 melanoma = settings: 10 µM unless noted
HCT-15 colon = settings: 10 µM unless noted
HT29 colon = settings: 10 µM unless noted
SNB-19 CNS = settings: 10 µM unless noted
U251 CNS = settings: 10 µM unless noted
PC-3 prostate = settings: 10 µM unless noted
SK-MEL-5 melanoma = settings: 10 µM unless noted
UACC-62 melanoma = settings: 10 µM unless noted
LOX IMVI melanoma = settings: 10 µM
SK-MEL-28 melanoma = settings: 10 µM unless noted

Row | Compound | growth (DU-145 prostate) | growth (K-562 leukemia) | growth (MALME-3M melanoma) | growth (MDA-MB-231 breast) | growth (RXF 393 renal) | growth (SF-268 CNS) | growth (SF-295 CNS) | growth (SF-539 CNS) | growth (UACC-257 melanoma) | growth (M14 melanoma) | growth (HCT-15 colon) | growth (HT29 colon) | growth (SNB-19 CNS) | growth (U251 CNS) | growth (PC-3 prostate) | growth (SK-MEL-5 melanoma) | growth (UACC-62 melanoma) | growth (LOX IMVI melanoma) | growth (SK-MEL-28 melanoma)
1 | C=C1CC[C@@H]2[C@]3(C)COC(c4cn[nH]c4-c4ccc(Br)cc4)O[C@@H]3CC[C@@]2(C)[C@@H]1C/C=C1/C(=O)OCC1O (stereo not given in full) | -78.6% (active) | 7.76% (active) | -70.7% (active) | -65.8% (active) | -89.1% (active) | -13.3% (active) | -65.6% (active) | -94.4% (active) | -71.4% (active) | -69.5% (active) | -62.6% (active) | 0.504% (active) | -36.5% (active) | -86.7% (active) | -44.1% (active) | -97% (active) | -79.1% (active) | -100% (active) | -78% (active)
2 | CCN(CC)CCOc1ccc(Nc2ncc3cc(-c4ccc(O)c(C#N)c4)c(=O)n(C)c3n2)cc1 | 84.6% | -47.5% (active) | -95.5% (active) | 11.9% | 22.3% | 77.1% | 90.8% | 62.2% | 101% | 70.4% | 86.2% | -58.4% (active) | 108% | -61.2% (active) | 69.5% | 43.8% | 92.1% | 47% | 79.8%
3 | CCCCSc1nc(Nc2ccc(S(N)(=O)=O)cc2)c(C#N)c(-c2cc(OC)c(OC)c(OC)c2)n1 | 54.1% | 3.62% (active) | 8.31% (active) | 42.5% | 32.8% | 60.7% | 24.2% | 38.1% | 61.7% | 33.3% | 25.7% | 42% | 54.5% | 43.3% | 16.7% | 20.5% | 21.9% | 7.76% (active) | 35.1%
4 | C#CCOc1cc(N(CC)CC)ccc1C(C(=O)NC(C)(C)C)N(C(=O)C1CCc2cc(F)ccc2O1)c1ccc(F)c(Cl)c1 (stereo not given) | 78.9% | 35.7% | 81.7% | 55.5% | 59.3% | 49.8% | 72.8% | 77.9% | 58.2% | 63.3% | 51.1% | 79% | 60.5% | 45.1% | 25.7% | 61.1% | 45.8% | 52.9% | 75.5%
5 | C=C1CC[C@@H]2[C@]3(C)COC(c4cn[nH]c4-c4cccc(Br)c4)O[C@@H]3CC[C@@]2(C)[C@@H]1C/C=C1/C(=O)OCC1O (stereo not given in full) | -85.5% (active) | -2.18% (active) | -74.5% (active) | -47.3% (active) | -90.8% (active) | -22.7% (active) | -78.6% (active) | -97.8% (active) | -72% (active) | -75.7% (active) | -67.5% (active) | 1.52% (active) | -87.9% (active) | -90.9% (active) | -47.9% (active) | -99.6% (active) | -83.2% (active) | -100% (active) | -76.7% (active)
6 | O=C(/C=C/Nc1ccc2oc(=O)ccc2c1)c1cc2cc(Br)ccc2oc1=O | 122% | 110% | 95.2% | 94.1% | 121% | 107% | 102% | 97.4% | 91.2% | 99.4% | 102% | 103% | 97.5% | 102% | 98% | 103% | 97.5% | 99.3% | 112%
7 | COc1cccc(/C=C/c2nc3ccccc3c(=O)n2CC(=O)Nc2ccc(Cl)cc2)c1 | 68.9% | 84.6% | 67.3% | 27.9% | 83.5% | 82.3% | 61.2% | 52.7% | 92.3% | 76.3% | 88.3% | 64.4% | 76.3% | 27.8% | 76.3% | 101% | 95.1% | 39.8% | 99.2%
8 | CC1(c2cc3cc(Cl)ccc3oc2=O)NC(=O)c2c(/C=C/C(=O)OC3CC4CCC3(C)C4(C)C)cccc2N1 (stereo not given) | 71.2% | 21.6% | 84.6% | 75.1% | 52% | 78.5% | 46.1% | 87.2% | 57.2% | 69.6% | 66.4% | 60.9% | 52.9% | 52.5% | 25.7% | 61.2% | 62.6% | 78.9% | 75.4%
9 | COc1ccc(/C=C/c2nc3ccccc3c(=O)n2CC(=O)Nc2ccc(Cl)cc2)cc1 | 65.9% | 66.6% | 76.3% | 48.8% | 48.5% | 61.4% | 53% | -13% (active) | 92.3% | 77.8% | 75.2% | 38.7% | 77.4% | 10.9% | 48.3% | 89% | 73.3% | 36.5% | 93%
10 | COc1c(F)ccc(C(=O)Nc2ccc3nc(NC(=O)C4CCCN(S(=O)(=O)c5cccc(Br)c5)C4)sc3c2)c1F (stereo not given) | 91.4% | 60.2% | 99.4% | 90.7% | -3.33% (active) | 69.7% | 84.5% | 74.5% | 92.4% | 87.2% | 80.8% | 85.7% | 82.7% | 75% | 57.8% | 89.4% | 80.8% | 85% | 97.8%
11 | O=C(Cn1c(/C=C/c2ccccc2)nc2ccccc2c1=O)Nc1ccccc1 | 74.8% | 93.2% | 69.9% | 24.8% | 8.81% (active) | 91.4% | 70.7% | 70.2% | 104% | 102% | 76.6% | 98.5% | 67.8% | 35.8% | 76.1% | 97.3% | 90.1% | 43.2% | 111%
12 | C#CCOc1cc(N(CC)CC)ccc1C(C(=O)NC(C)(C)C)N(C(=O)C1CCc2cc(F)ccc2O1)c1ccc(F)cc1 (stereo not given) | 65.3% | 23.6% | 65.6% | 51% | 57.3% | 47.7% | 41.5% | 66.2% | 40.3% | 46.4% | 44.6% | 61% | 41.6% | 37.9% | 17.6% | 33.9% | 35.5% | 42.3% | 66.7%
13 | CC1(c2cc3cc(Br)ccc3oc2=O)NC(=O)c2c(/C=C/C(=O)OC3CC4CCC3(C)C4(C)C)cccc2N1 (stereo not given) | 84.3% | 28.4% | 102% | 98.2% | 75.2% | 82.8% | 64% | 96.8% | 77% | 86% | 82.9% | 88.7% | 72% | 69.8% | 36.5% | 74.5% | 79.8% | 84.5% | 86.5%
14 | N/C(=N\N=C\c1ccc([N+](=O)[O-])cc1)c1c(N)nc(=S)[nH]c1-c1ccc(Cl)cc1Cl | 115% | 95% | 73% | 77.5% | 73.1% | 94.9% | 52.4% | 74.7% | 104% | 102% | 103% | 116% | 74.9% | 67% | 96.8% | 104% | 84.7% | 96.5% | 113%
15 | COc1c(F)ccc(C(=O)Nc2ccc3nc(NC(=O)C4CCCN(S(=O)(=O)c5ccc(Cl)cc5)C4)sc3c2)c1F (stereo not given) | 93.4% | 59.2% | 90.5% | 81.1% | 8.75% (active) | 77.4% | 63.6% | 66.8% | 82.4% | 75.6% | 72.8% | 72.1% | 82.5% | 70.3% | 55.9% | 72.3% | 67.1% | 76% | 89.4%
